Shown is part of a subset that was picked to be rich in hits.
PD-1 reversal = activators reversing PD-1 mediated T-cell inhibition; AID 2316; 29,000 tested, under 10 active; activation, % (no concentration beside the values); primary human CD4 T cells, PD-L1 beads, CellTiter-Glo 96 h; call rule not given here;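 note: 0% = median vehicle wells and 100% = positive control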
YB-1 expression = YB-1 expression inhibition; U2OS, qRT-PCR YB-1 vs CDIP delta delta Cp, 16 h; stronger effect = higher value; zero = DMSO, each unit about twofold; delta delta Cp (YB-1 minus CDIP) (no concentration beside the values); hit rate 0.37% among 30,000;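 active = delta delta Cp rounded down to an integer at or above 3, about 3 SD of DMSO wells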;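 note: higher means less YB-1 transcript or more CDIP transcript relative to DMSO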
MITF inh = blocks MITF activity | TRPM1 promoter luciferase, luminescence, 24 h | inhibition, % (no concentration beside the values) | hit rate 0.28% among 37,000 | AID 2240; in the data active = inhibition above about 85%; inconclusive = no clear call, values can overlap the other calls; inactive = below about 68%;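 note: human melanocyte line stably carrying TRPM1 promoter luciferase reporter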
NOMO-1 viab = STK33 inhibitor candidate reducing NOMO-1 cell viability; inhibition, % (no concentration beside the values); hit rate 7.5% among 37,000; NOMO-1 AML viability, CellTiter-Glo luminescence, 72 h; in the data active = inhibition above about 80%; inconclusive = no clear call, values can overlap the other calls
ROS inducer = raises reactive oxygen species in U2OS cancer cells | U2OS ROS induction, H2DCF-DA fluorescence | ROS induction (% of piperlongumine), % at 10 µM | hit rate 2% among 46,000 | AID 624156; in the data active = ROS induction above about 79%, passing the limit was not always enough; inconclusive = no clear call, values can overlap the other calls;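 note: 0% = DMSO vehicle median and 100% = reference compound median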
* marks the source's active call; other numbers are inactive results; ? = inconclusive; . = not tested or not shown.

SMILES	PD-1 reversal	YB-1 expression	MITF inh	NOMO-1 viab	ROS inducer
COc1ccc(NC(=O)Nc2ccc3c(c2)CC(=O)N([C@H](C)CO)C[C@@H](C)[C@@H](CN(C)S(=O)(=O)c2ccc(Cl)cc2)O3)cc1	-0.5	-0.339	-1.0	3.5	0.6
C[C@@H]1CN([C@@H](C)CO)C(=O)c2cccc(NC(=O)C3CCCCC3)c2O[C@H]1CN(C)C(=O)Nc1ccc(F)cc1	.	0.132	5.1	13.4	-7.2
CC(CCC1(C)C(C)CCC2(CO)C(CO)=CCCC21)CC(=O)O (configuration not stated)	.	0.0457	.	.	4.9
O=C(Nc1ccc2nc3n(c(=O)c2c1)CCCC3)c1ccccn1	.	.	.	.	-6.5
C[C@@H]1CN([C@@H](C)CO)C(=O)c2cccc(NC(=O)C3CC3)c2O[C@@H]1CN(C)Cc1ccc(C(=O)Nc2ccccc2N)cc1	-4.1	-0.301	3.9	128.1*	8.6
COCCOC(=O)N1C(=O)[C@@]2(c3ccccc31)[C@H](c1ccccc1OCCO)N1[C@H](c3ccccc3)[C@H](c3ccccc3)OC(=O)[C@H]1[C@@H]2C(=O)NC[C@H](O)c1ccccc1	.	-0.492	.	.	348.4*
C[C@@H]1CCCCO[C@@H](CN(C)C(=O)NC2CCCCC2)[C@@H](C)CN([C@H](C)CO)C(=O)c2cc(NC(=O)Nc3cccc4ccccc34)ccc2O1	0.2	-0.876	10.2	9.9	139.5*
COc1cc2c(cc1NC(=S)NCCc1ccc(OC)c(OC)c1)oc1ccccc12	-5.0	.	46.4	7.5	24.0
COc1ccc(NC(=O)CNC(=O)c2ccco2)cc1	.	.	-57.5	34.1	.
Oc1c(C(Nc2cccnc2)c2ccc(Cl)cc2)ccc2cccnc12 (configuration not stated)	-14.4	.	38.8	119.9*	-10.1
O=C(CCCCCCC(=O)Nc1ccccc1O)N/N=C/c1ccc(O)c(O)c1O	.	0.0147	.	.	-9.1
C[C@H]1CN([C@@H](C)CO)C(=O)Cc2cc(NC(=O)Cc3cn(C)c4ccccc34)ccc2O[C@H]1CN(C)C(=O)Nc1ccc(C(F)(F)F)cc1	-1.2	-0.421	30.3	11.6	99.5*
O=C1C(C=NC(CO)(CO)CO)=C(O)c2ccccc21	0.5	0.105	-0.1	32.8	-9.1
C[C@@H]1CN([C@@H](C)CO)C(=O)c2cccc(NC(=O)CCCCCC(=O)Nc3ccccc3N)c2O[C@@H]1CN(C)Cc1ccccc1	2.2	-0.00569	-4.4	87.7*	2.8
COc1ccccc1C(=O)Oc1c(CN2CCOCC2)cc(Cl)c2cccnc12	.	.	46.2	109.0*	.
CC(NC(=O)c1cnn2c(C(F)(F)F)cc(-c3cccs3)nc12)c1ccccc1 (configuration not stated)	.	.	.	.	84.9*
COc1ccc(C2(CNC(=O)c3ccc(OC)c([N+](=O)[O-])c3)CCCC2)cc1OC	-3.1	.	10.5	13.7	1.5
CC(C)NC(=O)N(C)C[C@@H]1Oc2c(NC(=O)Nc3ccc(F)cc3)cccc2C(=O)N([C@H](C)CO)C[C@H]1C	-0.4	0.000259	-1.6	-5.5	5.3
COc1ccc(CN(C)C[C@H]2OCCCC[C@@H](C)Oc3ccc(NC(=O)Nc4ccc(C(F)(F)F)cc4)cc3C(=O)N([C@H](C)CO)C[C@@H]2C)cc1	.	-0.327	-28.7	85.1*	40.0
COc1ccc(N2CCc3c(C)c(C#N)c4nc5ccccc5n4c32)cc1	-1.0	-0.0691	22.2	113.8*	67.9
Cn1c(=O)c2c(nc(NCc3cccnc3)n2Cc2c(F)cccc2Cl)n(C)c1=O	-0.4	.	-21.0	7.3	19.9
COc1ccc(NC(=O)N(C)C[C@@H]2Oc3ccc(NC(=O)Cc4ccccc4)cc3CC(=O)N([C@@H](C)CO)C[C@@H]2C)cc1	-0.5	-0.0266	-1.8	-8.0	-7.1
N/C(=N\O)C(=O)Nc1ccccc1	.	.	.	.	-2.4
O=C(COc1ccc(S(=O)(=O)N2CCOCC2)cc1)Nc1ccc(Cl)c(C(F)(F)F)c1	-2.7	.	18.5	128.8*	15.7
Cc1cc(N)n(-c2ncnc3sc4c(c23)CCCC4)n1	.	.	.	.	13.8
C[C@H](CO)N1C[C@H](C)[C@H](CN(C)Cc2cccc(C(F)(F)F)c2)Oc2ncc(-c3cc4ccccc4o3)cc2C1=O	.	0.215	.	.	248.5*
C[C@@H]1CN([C@H](C)CO)C(=O)Cc2cc(NC(=O)C3CCCCC3)ccc2O[C@@H]1CN(C)Cc1ccc2c(c1)OCO2	-2.6	0.606	3.8	12.8	141.2*
c1ccc(-c2ccc3ccccc3n2)nc1	-2.5	-0.214	39.9	104.2*	-1.6

Screens: PubChem, Broad Institute
